Results from PubChem BioAssay (EPA / NIEHS).
Several values for one entry are separate records, joined by “and”; a condition that tells them apart may be missing. Equal values may be shown once. Records with an inconclusive call do not appear. The source holds several records for some structures; these can differ, active in one and inactive in another. Activity calls are given as the source filed them. Rule for the calls: active = hit-call score of the fitted dose curve at least 0.9, where 1 is the maximum; inconclusive = response in the unintended direction; inactive = score below 0.9.

These molecules were tested against human Serotonin, 5-Hydroxytryptamine Receptor 5A (5HT5A), HTR5A (gene 3361) (UniProt P47898) (assay: NVS_GPCR_h5HT5A: NovaScreen (NVS) G Protein-Coupled Receptor Assay for human Serotonin, 5-Hydroxytryptamine Receptor 5A (5HT5A) (AID 2283251)).
Chain of human Serotonin, 5-Hydroxytryptamine Receptor 5A (5HT5A), HTR5A (gene 3361) (P47898 whole entry, looked up): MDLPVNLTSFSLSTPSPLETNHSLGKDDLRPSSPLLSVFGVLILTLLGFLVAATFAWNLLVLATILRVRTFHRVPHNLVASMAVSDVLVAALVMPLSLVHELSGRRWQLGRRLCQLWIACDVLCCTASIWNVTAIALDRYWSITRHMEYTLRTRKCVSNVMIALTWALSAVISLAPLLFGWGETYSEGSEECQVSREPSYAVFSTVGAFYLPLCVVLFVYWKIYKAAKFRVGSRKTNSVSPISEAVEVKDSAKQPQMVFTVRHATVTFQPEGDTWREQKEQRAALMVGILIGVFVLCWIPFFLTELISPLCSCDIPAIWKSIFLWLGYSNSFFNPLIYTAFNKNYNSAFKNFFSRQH
Procedure: NVS_GPCR_h5HT5A is a biochemical, single-readout assay that uses extracted gene-proteins from HEK293 in a cell-free assay. Measurements were taken 1 hour after chemical dosing in a 96-well plate.NVS_GPCR_h5HT5A is one of one assay component(s) measured or calculated from the NVS_GPCR_h5HT5A assay. It is designed to make measurements of radioligand binding, a form of binding reporter, as detected with scintillation counting signals by Filter-based radiodetection technology.Data from the assay component NVS_GPCR_h5HT5A was analyzed into 1 assay endpoint. This assay endpoint, NVS_GPCR_h5HT5A, was analyzed in the positive analysis fitting direction relative to DMSO as the negative control and baseline of activity. Using a type of binding reporter, loss-of-signal activity can be used to understand changes in the binding as they relate to the gene HTR5A. Furthermore, this assay endpoint can be referred to as a primary readout, because the performed assay has only produced 1 assay endpoint. To generalize the intended target to other relatable targets, this assay endpoint is annotated to the gpcr intended target family, where the subfamily is rhodopsin-like receptor.
Binding assays used specific radioligands (tritiated, iodinated) with non-radioactive competitive displacement ligands in agonist or antagonist protocols (as indicated) and various reference compounds and inhibitors to titrate specific binding to receptors and transporters. Most enzyme assays (CYPs, kinases, phosphatases, proteases, HDACs) used recombinant protein and specific substrates (fluorescence mostly, some colorimetric and radioactive) and inhibitors, followed by a biochemical separation of substrate and product. All assays for the biochemical HTS were initially run in duplicate at a single concentration (10 uM for CYP450 assays and 25 uM for all others). […] Each assay was run with positive and negative controls, and concurrent controls on every plate. The follow-up (secondary) screen tested active chemical-pairs in concentration series, as well as a few additional assays not tested in the primary screen, some selected negative inactives, and several cases re-run in the concentration series for confirmatory purposes.

| Compound | outcome | AC50 |
| --- | --- | --- |
| O=C(O)C(F)(F)C(F)(F)C(F)(F)C(F)(F)C(F)(F)C(F)(F)C(F)(F)F | inactive |  |
| CCN(CC)C(=O)SCc1ccc(Cl)cc1 | inactive |  |
| O=C(Nc1ccccc1)Nc1cnns1 |  | 3.88 µM (active) |
| CCC(C)(C)C(=O)OC1=C(c2ccc(Cl)cc2Cl)C(=O)OC12CCCCC2 | inactive |  |
| CCC(C)(NC(=O)c1cc(Cl)c(C)c(Cl)c1)C(=O)CCl (centres undefined) | inactive |  |
| CC(C)(C)C(O)/C(=C\c1ccc(Cl)cc1Cl)n1cncn1 (centres undefined) | inactive |  |
| CC[C@H](C)[C@H]1O[C@]2(C=C[C@@H]1C)C[C@@H]1C[C@@H](C/C=C(\C)[C@@H](O[C@H]3C[C@H](OC)[C@@H](O[C@H]4C[C@H](OC)[C@@H](O)[C@H](C)O4)[C@H](C)O3)[C@@H](C)/C=C/C=C3\CO[C@@H]4[C@H](O)C(C)=C[C@@H](C(=O)O1)[C@]34O)O2 (tested in a mixture with another compound) |  | 3.1 µM (active) |
| O=S1OCC2C(CO1)C1(Cl)C(Cl)=C(Cl)C2(Cl)C1(Cl)Cl (centres undefined) | inactive |  |
| O=S(=O)(O)C(F)(F)C(F)(F)C(F)(F)C(F)(F)C(F)(F)C(F)(F)C(F)(F)C(F)(F)F | inactive | 35.1 µM (active) and 11.6 µM (active) and 33.8 µM (active) |
| O=C1c2ccccc2C(=O)N1SC(Cl)(Cl)Cl | inactive |  |
| CCCN(CCOc1c(Cl)cc(Cl)cc1Cl)C(=O)n1ccnc1 | inactive |  |
| Oc1ccc(Cl)cc1Cc1ccccc1 |  | 25.2 µM (active) [middle of 6 runs] |
| CCCN(CCC)c1c([N+](=O)[O-])cc(C(F)(F)F)cc1[N+](=O)[O-] |  | 6.21 µM (active) |
